Here are results for 6 compounds from PubChem BioAssay (EPA / NIEHS).

Assay [1] in a line: BSK_BT_PBMCCytotoxicity: PBMC Cytotoxicity Assessment in the BioMAP Diversity Plus: BT Assay (AID 2284225).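 Further: PBMC viability measured by Alamar Blue dye reduction fluorescence.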 The note with it: primary human B cells with PBMC. An outline of the steps: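 75,000 cells/well; cpd 1 h → SEB + TSST-1 (20 ng/mL final each) → 90 h → Alamar Blue 6 h → fluor. 546/580 nm. DMSO = neg. control/baseline.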
A short description of assay [2]: CCTE_Shafer_MEA_dev_AB: CCTE's Alamar Blue Assay for Cytotoxicity in the Neural Network Formation Assay, Shafer Lab (AID 2284083; active means hit-call score of the fitted dose curve at least 0.9, where 1 is the maximum;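 further: resazurin reduction fluorescence as viability of cultured neurons; twelve days of exposure from plating with re-dosing on DIV 5 and 9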). An outline of the steps: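 Rat cortical primary cultures, 1.5 x 10^5 cells/well on MEA; continuous compound exposure over 12 days of network development, re-dosed with full medium change DIV 5 and 9. Alamar Blue fluorescence; loss of signal = cytotoxicity vs DMSO baseline.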

The nature of assay [3]: CCTE_Shafer_MEA_dev_mutual_information_norm: CCTE's Neural Network Formation Assay for Mutual Information Normalization, Shafer Lab (AID 2284091).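 On AC50: mutual information between electrodes summarised as area under curve across four recording days; potency is for a decrease in mutual information relative to DMSO.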 The method, boiled down: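 Primary rat cortical neurons on PEI-coated 48-well MEA plates, 1.5 x 10^5 cells/well, exposed from day 0 through day 12 with re-dosing at DIV 5 and 9. Mutual information between electrodes recorded days 5, 7, 9, 12; trapezoidal AUC, loss-of-signal fit versus DMSO.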

Assay [4] is described as follows: CCTE_Shafer_MEA_dev_correlation_coefficient_mean: CCTE's Neural Network Formation Assay for Mean Correlation Coefficient, Shafer Lab (AID 2284093).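 On AC50: well mean pairwise spike train correlation integrated as AUC over recording days 5 to 12; potency fitted for loss of correlation relative to DMSO vehicle wells.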 An outline of the steps: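 Rat cortical cultures, 1.5 x 10^5 cells/well, dosed from day 0 for 12 days. Spontaneous spikes recorded DIV 5/7/9/12; electrode-pair correlation coefficients averaged, AUC taken. Fit in loss direction vs DMSO.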

Assay [5] in a line: IUF_NPC1b_proliferation_BrdU_72hr: Leibniz Research Institute for Environmental Medicine (IUF) 72-hour Neural Progenitor Cell Bromodeoxyuridine (BrdU) Proliferation Assay (NPC1b) (AID 2284207). The method, boiled down:
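BrdU luminescence ELISA quantified DNA synthesis over the last 16 h of a 72 h exposure, fitted against DMSO. Primary hNPC spheres from gestational week 16-19 cortex grown with EGF/FGF at 37C, pH 7.2-7.6.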

Assay [6] is described as follows: IUF_NPC1a_proliferation_area_72hr: Leibniz Research Institute for Environmental Medicine (IUF) 72-hour Neural Progenitor Cell Proliferation Area Assay (NPC1a) (AID 2284208). The method, boiled down: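 Proliferation is scored as sphere area gain in primary human fetal neural progenitors treated for 72 h in EGF/FGF-containing medium. Viability, LDH and BrdU readouts come from the same wells.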

A short description of assay [7]: IUF_NPC1_viability_72hr: Viability Assessment at 72 hours in the Leibniz Research Institute for Environmental Medicine (IUF) Neural Progenitor Cell Proliferation Assay (NPC1) (AID 2284209). An outline of the steps:
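Human fetal-cortex neural progenitor spheres (0.25–0.35 mm, one per well) grown in EGF/FGF proliferation medium at 37C, pH 7.2-7.6, exposed 72 h without renewal; viability read as alamar blue resazurin-to-resorufin fluorescence relative to DMSO.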

A short description of assay [8]: CCTE_Mundy_HCI_Cortical_Synap_Neur_Matur_NeuriteSpotCountPerNeuriteLength: CCTE's Synaptogenesis and Neurite Maturation Assay in rat cortical cells for Neurite Spot Count per Neurite Length, Mundy Lab (AID 2284210). An outline of the steps: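 Rat primary cortical cultures, AraC added at DIV 5 to suppress glia; chemical exposure from DIV 7 to DIV 12. Fixed cells stained for MAP2 and synaptophysin plus Hoechst; synaptophysin puncta per neurite length quantified by high-content imaging, relative to DMSO.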

Assay [9] can be described thus: CCTE_Mundy_HCI_Cortical_Synap_Neur_Matur_BPCount: CCTE's Synaptogenesis and Neurite Maturation Assay in rat cortical cells for Branch Point Count, Mundy Lab (AID 2284211). The method, boiled down:
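Branch point number is quantified by automated imaging of fluorescently labelled neurites and synapses in rat primary cortical neurons exposed from DIV 7 to DIV 12. Activity is analysed relative to DMSO negative control.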

A short description of assay [10]: CCTE_Mundy_HCI_Cortical_NOG_NeuriteCount: CCTE's Neurite Outgrowth Assay in rat cortical cells for Neurite Count, Mundy Lab (AID 2284212).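 Further: cells fixed about two days after chemical exposure began.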 The method, boiled down: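 Neurite number per cell from high-content imaging of betaIII-tubulin immunostaining, with Hoechst nuclear counterstain.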
Assay [11] is described as follows: CCTE_Mundy_HCI_Cortical_NOG_NeuriteLength: CCTE's Neurite Outgrowth Assay in rat cortical cells for Neurite Length, Mundy Lab (AID 2284213).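 On AC50: neurites imaged about 48 to 50 h after chemical exposure began.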 An outline of the steps:
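Neurite length was read by high-content imaging of βIII-tubulin-labelled neurites in rat primary cortical cultures. Activity was fitted relative to DMSO.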

The nature of assay [12]: CCTE_Mundy_HCI_Cortical_Synap_Neur_Matur_NeuriteLength: CCTE's Synaptogenesis and Neurite Maturation Assay in rat cortical cells for Neurite Length, Mundy Lab (AID 2284214). The method, boiled down: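 Rat primary cortical cells were plated, treated with AraC at DIV 5 to arrest glial growth, then chemical-dosed with media change at DIV 7 through DIV 12. Fixed cells stained for MAP2, synaptophysin and Hoechst; neurite length quantified by high-content imaging.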

Assay [13] is described as follows: CCTE_Mundy_HCI_Cortical_Synap_Neur_Matur_SynapseCount: CCTE's Synaptogenesis and Neurite Maturation Assay in rat cortical cells for Synapse Count, Mundy Lab (AID 2284218). The method, boiled down:
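Rat primary cortical cells in 96-well plates received AraC at DIV 5 and were dosed with chemicals at DIV 7 with media change, through DIV 12 (288.33 h). Synapses per neuron counted by high-content imaging of MAP2/synaptophysin/Hoechst staining, versus DMSO baseline.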

Assay [14] in a line: CCTE_Mundy_HCI_Cortical_Synap_Neur_Matur_NeuriteCount: CCTE's Synaptogenesis and Neurite Maturation Assay in rat cortical cells for Neurite Count, Mundy Lab (AID 2284222).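 On outcome: exposure from day 7 to day 12 in vitro with readout at day 12.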 An outline of the steps:
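Primary rat cortical cells were plated, treated with AraC at DIV 5, then exposed to chemicals from DIV 7 through DIV 12. After fixation and immunostaining for MAP2 and synaptophysin, imaging quantified neurites, with DMSO as the negative control.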

Assay [15] in a line: CCTE_Mundy_HCI_Cortical_Synap_Neur_Matur_CellBodySpotCount: CCTE's Synaptogenesis and Neurite Maturation Assay in rat cortical cells for Cell Body Spot Count, Mundy Lab (AID 2284223). An outline of the steps:
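Synapse number at neuronal cell bodies was quantified as synaptophysin puncta per neuron in rat cortical cultures exposed from DIV 7 to DIV 12. Values were normalised to DMSO.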

A short description of assay [16]: CCTE_Mundy_HCI_hN2_NOG_NeuriteCount: CCTE's Neurite Outgrowth Assay in human hN2 cells for Neurite Count, Mundy Lab (AID 2284219; active means hit-call score of the fitted dose curve at least 0.9, where 1 is the maximum). An outline of the steps: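 In this morphology assay, hNP1-derived neurons received test chemical 2 h post-plating and were fixed two days later in warm paraformaldehyde/sucrose containing Hoechst 33342. Neurites, labelled by rabbit anti-βIII-tubulin (1:800) and Alexa Fluor-488 (1:500), were counted automatically.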

Assay [17] in a line: CCTE_Mundy_HCI_hN2_NOG_NeuriteLength: CCTE's Neurite Outgrowth Assay in human hN2 cells for Neurite Length, Mundy Lab (AID 2284220; active means hit-call score of the fitted dose curve at least 0.9, where 1 is the maximum). An outline of the steps:
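Read-out is neurite length from high-content imaging of βIII-tubulin/Alexa Fluor-488-labelled neurons, referenced to DMSO controls.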

Assay [18] can be described thus: TAMU_PeakParms_SingleDonor1434_Chronotropy: Texas A&M University (TAMU) 1.5-hr Human Induced Pluripotent Stem Cell (iPSC)-derived Cardiomyocytes Calcium (Ca+2) Flux Assay for Cardiotoxicity: Chronotropy (changes in peak frequency) (AID 2284217). The conditions noted are these: actives raise or lower the signal. The method, boiled down: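 iPSC-CMs, donor 1434; 4 conc (0.2–100 uM), 0.5% v/v DMSO, 90 min, 37C/5% CO2; Ca2+ flux fluorescence → peak.freq.avg; peak.freq.avg = 0 dropped; bidirectional fit vs DMSO; EC05 POD.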

Where “and” joins values, the source holds several entries; their conditions need not be identical. Identical values can stand only once. Records with an inconclusive call do not appear. A structure can be active in one record and inactive in another. Calls of active or inactive are those of the source. How the source made its calls, unless noted: active means hit-call score of the fitted dose curve at least 0.9, where 1 is the maximum; inactive means score below 0.9.

For orientation: AC50 means the midpoint of the concentration-response curve, whichever way the signal moves.

In the case of `COc1cnc(OC)n2nc(NS(=O)(=O)c3c(OCC(F)F)cccc3C(F)(F)F)nc12`, in assay [1], the outcome was inactive.
In the case of `CN(C)C(=S)SSC(=S)N(C)C`, the AC50 in [2] is 12 nM (active); in [3], 6.69 nM (active); in [4], 9.07 nM (active); in [5] it was 50100 nM (active); in [6], 67200 nM (active); in assay [7], 74600 nM (active). Also, the AC50 in [8] was 76.5 nM (active); in assay [9], 76.7 nM (active); in assay [10], 73.3 nM (active); in assay [11] it was 58.8 nM (active); in [12], 54.9 nM (active); in [13] it was 58.7 nM (active). The AC50 in assay [14] is 58.5 nM (active); in assay [15], 78.3 nM (active).
In the case of `COP(N)(=O)SC` (centres undefined), the call in [2], in [3], in [4], in [5], in [6] and in assay [7] was inactive. The result in assay [8], in assay [9], in [10], in [11], in assay [12] and in [13] was inactive. For the same compound, the outcome in [16], in assay [17], in assay [14] and in assay [15] was inactive. Also, the AC50 in assay [9] was 25.8 nM (active).
On to `COC(=O)N(OC)c1ccccc1COc1ccn(-c2ccc(Cl)cc2)n1`, for which the AC50 in assay [2] was 120 nM (active) and 25.3 nM (active); in assay [3] it was 57.3 nM (active) and 9.62 nM (active); in [4], 161 nM (active) and 10.2 nM (active); in assay [5], 4100 nM (active); in [6] it was 1440 nM (active); in assay [7], 7520 nM (active). Also, the AC50 in assay [8] was 82.3 nM (active); in assay [9], 56.3 nM (active); in assay [10] it was 141 nM (active); in assay [11] it was 153 nM (active); in assay [12] it was 83.8 nM (active); in assay [13], 70.9 nM (active). For the same compound, the AC50 in [14] was 105 nM (active); in [15], 113 nM (active).
With `CO/C=C(/C(=O)OC)c1ccccc1Oc1cc(Oc2ccccc2C#N)ncn1`, the AC50 in [2] is 1.73 µM (active) and 2.19 µM (active); in assay [3], 1.11 µM (active) and 985 nM (active); in assay [4] it was 1.57 µM (active) and 574 nM (active); in assay [6], 60200 nM (active); in [8], 5110 nM (active); in assay [9], 3250 nM (active). Besides, the AC50 in [10] was 2730 nM (active); in [11] it was 2580 nM (active); in [12], 3560 nM (active); in assay [13], 3620 nM (active); in assay [14], 4780 nM (active); in assay [15] it was 5600 nM (active). The result in [5] and in assay [7] was inactive.
On to `CCCCNC(=O)OCC#CI`, for which the AC50 in [2] is 3.1 µM (active) and 1.55 µM (active); in assay [3] it was 1.81 µM (active) and 1.09 µM (active); in [4], 3.8 µM (active) and 1.05 µM (active). Also, in [18], the result was inactive.
